High-throughput results as filed in PubChem BioAssay.
M1 ag: activates the M1 muscarinic receptor; CHO-M1 cells, Fluo-4 calcium fluorescence, agonist mode; stronger effect = higher value; B-score at 10 µM; 64,000 compounds, 3% hits; AID 626;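 active means fluorescence rise, raw or as B-score row- and column-corrected plate score, outside the 99.7% band of its plate's samples, either direction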
WNV protease inh: inhibitors of West Nile virus NS2B-NS3 protease | 65,000 compounds, 0.18% hits | z-score (no concentration beside the values) | WNV NS2B-NS3 protease, fluorogenic substrate Ex360/Em465; stronger effect = lower value; in the data active means z-score below about -3
D1 allo mod: D1 dopamine receptor (human) allosteric modulation. P21728. HEK293 D1, CRE-luciferase, dopamine EC30 potentiation; actives deviate in either direction. B-score at 10 µM. 58,000 compounds, 5.9% hits;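 active means luminescence count or its row- and column-corrected plate score outside the 99.7% band of the plate's sample wells, on either side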
M1 antagonist: antagonists of rat M1 muscarinic receptor | B-score at 10 µM | P08482 | 64,000 compounds, 3.4% hits | AID 628 | CHO-M1 cells, Fluo-4 calcium, ACh EC80 antagonist mode; stronger effect = lower value;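 active means calcium fluorescence response, raw or row-and-column corrected B-score, differing from the plate sample mean either way at a set confidence level, mostly lower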
Target sequence (P08482 whole entry, looked up): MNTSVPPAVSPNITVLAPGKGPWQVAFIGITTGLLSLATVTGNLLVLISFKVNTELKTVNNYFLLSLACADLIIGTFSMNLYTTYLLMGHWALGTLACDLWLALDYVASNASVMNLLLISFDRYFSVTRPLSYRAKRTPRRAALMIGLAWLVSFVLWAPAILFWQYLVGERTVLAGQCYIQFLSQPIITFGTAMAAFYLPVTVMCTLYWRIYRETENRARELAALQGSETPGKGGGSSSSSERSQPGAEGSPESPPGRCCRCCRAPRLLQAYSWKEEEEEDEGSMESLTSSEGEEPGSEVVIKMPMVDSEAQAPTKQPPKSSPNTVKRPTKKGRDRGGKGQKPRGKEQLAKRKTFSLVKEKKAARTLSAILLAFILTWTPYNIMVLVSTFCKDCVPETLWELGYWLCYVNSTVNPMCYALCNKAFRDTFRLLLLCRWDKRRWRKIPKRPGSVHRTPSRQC
Htt clearance: compounds clearing mutant huntingtin protein; HeLa Exon1htt(103Q)mCFP, aggregate imaging; zero = plate's median compound well; inhibition, % at 1.5 µM; 47,000 compounds, 0.42% hits;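 active means inhibition of aggregate fluorescence above about 70%, also judged a hit by eye on the cell image, limit read from the data, passing the limit was not always enough; inconclusive means no rule stated for this call; inactive means not judged a hit on image review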;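 further: cells exposed to compound for three days before fixation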
Active calls of the source: *; ? = inconclusive; nt = no result given. This is a sample that favours compounds with a hit; in the whole collection about 8.9% have one here.

SMILES	M1 ag	WNV protease inh	D1 allo mod	M1 antagonist	Htt clearance
COc1ccccc1N1CCN(CC(=O)Nc2cc(C)nn2-c2nc(C)cc(C)n2)CC1	3.41*	-1.55	4.82*	-0.0283	nt
Cc1ccc(S(=O)(=O)n2nc(-c3ccco3)nc2SCc2ccccc2)cc1	2.17*	0.08	0.00232	-1.19	45.3
CCOC(=O)c1c(C)[nH]c(C)c1C(=O)Cn1nnc(-c2ccccc2C)n1	-0.0379	-2.74	1.39	-1.72	-75.3
CCCCOCCCNC(=O)N[C@@H](CC(C)C)C(=O)O	0.262	-3.7*	0.073	0.234	4.9
CCCn1c(=O)c2ccccc2n2c(SCC(=O)c3cc(C)n(CCOC)c3C)nnc12	-0.605	-0.51	2.24*	-0.164	nt
COc1ccc2c(C)cc(N3CCOCC3)nc2c1	nt	nt	nt	nt	73.3*
Cc1nc2c(-c3ccccc3)c(C)nn2c(C)c1CCC(=O)NCc1ccco1	0.809	-0.75	-5.23*	0.132	nt
O=S(=O)(c1cnc[nH]1)N1CCc2ccccc21	-2.04	1	-0.406	0.462	nt
Nc1cccc(-c2nc3ccc(N)cc3s2)c1	-0.0682	5.71	-4.68*	-0.0277	-36.3
CCc1nc(SCc2cc(Cl)ccc2OC)n[nH]1	-0.0201	0.06	0.0788	0.862	41.2
CCOC(=O)c1[nH]c2ccc(OC)cc2c1NC(=O)C(C)N1CCC2(CC1)OCCO2 (stereo not given)	0.169	-0.02	1.09	0.137	-94.9
CCOC(=O)C1CCCN(C(=O)C2c3ccccc3Oc3ccccc32)C1 (stereo not given)	-0.371	-0.61	1.23	0.682*	10.1
Cc1cc(C(=O)Nc2cc(C)n(Cc3ccc(Cl)cc3)n2)no1	0.0417	-0.17	1.79	0.0828	nt
O=C(Cn1[nH]c(=O)c2ccccc2c1=O)Nc1ccc2c(c1)CCC2	-0.916	-0.16	nt	-0.516	nt
C=CCSc1nc2sc(C)c(C)c2c(=O)n1CC=C	nt	nt	nt	nt	39.3
O=C(O)c1ccc2c(c1)[C@@H]1C=CC[C@@H]1[C@H](c1ccccn1)N2	nt	-0.8	-3.77*	nt	nt
Cc1nc2c(c(=O)n1CCC(C)C)c1nc3ccccc3nc1n2Cc1ccc2c(c1)OCO2	-0.497	-0.16	8.83*	0.143	nt
CCC(C(=O)Nc1nccs1)(C(F)(F)F)C(F)(F)F	7.39*	-1.67	nt	-0.526	19.5
C=CCSC1=C(C#N)C(c2cccc(OC)c2)CC(=O)N1 (stereo not given)	0.0158	-1.15	-0.236	-0.767	14.2
CCOC(=O)N1CCC2(CC1)C(C#N)=C(N)Oc1n[nH]c(CSc3ccc(C)cc3)c12	-0.143	-0.87	-4.59*	-1.4	60.4
Cc1cc(C)c2c(N)c(C(=O)Nc3nccs3)sc2n1	-0.0929	1.07	-6.56*	0.0343	-27.1
Cc1ccc(-c2cc3c(nn2)-c2ccccc2C3=O)cc1	0.713	-0.14	-5.67*	-0.244	nt
COc1cccc(S(=O)(=O)Nc2ccc(C(=O)N3CCOCC3)cc2)c1	-0.397	0.87	0.243	-1.01	24.3
Cc1cc(=O)n2nc(N3CCC(C(=O)NCCC4=CCCCC4)CC3)sc2n1	-0.442	-0.33	0.337	0.444	nt
CCC(c1nnnn1CCc1ccccc1)N1CCN(c2ccc(OC)cc2)CC1 (stereo not given)	-0.794	0.62	-0.149	-0.153	nt
SMILES	M1 ag	WNV protease inh	D1 allo mod	M1 antagonist	Htt clearance
O=C(NC1=NCCS1)c1cc2ccccc2o1	-0.374	0.37	-4.61*	0.31	2.4
COC(=O)c1ccc2c(c1)N(Cc1cc(C)ccc1C)C(=O)c1ccccc1S2=O (stereo not given)	-0.612	-0.46	0.603	0.309	nt
COc1ccccc1-n1c(SCC(=O)N2CCOCC2)nc(O)c(Cc2ccccc2)c1=O	-0.512	-8.64*	0.0102	0.00961	20.6
O=C(Nc1ccc(CN2CCOCC2)cc1)c1cc2ccccn2n1	-1.25	0.05	-7.3*	0.015	5.6
Cc1cc(C(F)F)n2ncc(C(=O)N3CCC(C(N)=O)CC3)c2n1	nt	nt	nt	nt	5.7
O=C(CSc1nc2ccsc2c(=O)n1Cc1ccccc1)NCc1ccco1	-0.744	-0.64	-2.23*	0.775	-0.9
Cc1ccccc1OCc1nc2ccccc2c(=O)n1NC(=O)c1ccco1	-0.0994	-0.35	nt	0.497	23.1
CSc1ccccc1C(=O)NC1CCCCCC1	nt	nt	nt	nt	-0.2
CCCNC(=O)Cn1cnc2sc(C(=O)N3CCN(c4ccc(F)cc4)CC3)c(C)c2c1=O	nt	nt	nt	nt	8.0
C1=C(c2ccc(-c3ccccc3)cc2)Nc2ncnn2C1c1ccco1 (stereo not given)	43.6*	-0.7	-1.18	-1.59	11.5
Cc1cccc(-n2ncc3c(NCc4cccnc4)ncnc32)c1	-0.293	-0.55	-5.06*	-0.246	nt
CCC(CC)COC(=O)C(C#N)c1nc2ccccc2nc1N1CCN(CC)CC1 (stereo not given)	2.58	-0.35	-3.46	-0.155	38.4
CCOc1ccc(S(=O)(=O)NC(C)(C)C)cc1-c1nc2c(C(C)(C)C)nn(C)c2c(=O)[nH]1	-0.0642	0.43	4	0.657	29.2
O=C(O)CC1C(=O)NCCN1Cc1ccc(F)c(F)c1 (stereo not given)	-0.27	0.82	-0.523	1.44*	nt
CCN(CC)CCCNC(CC(=O)O)C(=O)O (stereo not given)	1.07	1.57	nt	0.063	nt
Cc1ccc(-c2nn(-c3ccccc3)cc2C(=O)N2CCOCC2)cc1	nt	-0.35	-4.04*	nt	nt
CC(C)CC(C(=O)Nc1ccc2c(c1)OCCO2)N1C(=O)c2ccccc2C1=O (stereo not given)	0.603	-1.08	-0.282	0.0713	nt
c1csc(-c2noc(COc3ccc4c(c3)CCCC4)n2)c1	-0.733	-1.15	-0.489	-0.54	-50.3
COCCNC(=O)CCSc1nc(-c2ccc(OC)cc2)cc(C(F)(F)F)n1	nt	nt	nt	nt	13.9
Cc1cc(N2CCN(c3ccccc3)CC2)nc(NCc2ccccc2)n1	0.429	-0.35	-3.54*	0.116	-2.7
Cc1ccc2c(c1)[nH]c1c(=O)n(Cc3ccccn3)cnc12	0.221	0.55	-0.0025	-0.227	nt
COc1nc(Nc2nc3ccccc3c(=O)[nH]2)nc2ccc(C)cc12	1.53	-0.76	-2.68*	-2.09*	nt
O=C(CCC(=O)N1CCc2ccccc21)N1CCc2ccccc21	-0.195	-1.18	0.666	-0.518	-62.7
O=C(CN(Cc1ccccc1)C(=O)c1ccco1)NCc1ccc(F)cc1	0.825	-0.58	0	-0.0101	22.9
CCCn1c(SCC(=O)Nc2nnc(C)s2)nnc1-c1ccoc1C	-0.017	1.36	0.22	-0.0832	15.0
SMILES	M1 ag	WNV protease inh	D1 allo mod	M1 antagonist	Htt clearance
COC(=O)c1ccc(C(=O)OC)c(NC2=NS(=O)(=O)c3ccccc32)c1	0.563	-0.41	1.02	0.0392	75.3*
COC(=O)C1C(=O)CC(C)(O)C(C(=O)OC)C1/C=C/c1ccccc1 (stereo not given)	0.463	-0.41	-0.122	-0.203	-10.6
Cc1ccc2c(c1)NC(=O)C(CC(=O)N(C)Cc1ccccc1)O2 (stereo not given)	0.363	-0.76	0.536	-1.07	?
C/C=C/C=[N+](\[O-])C(C)/C(=N/O)c1ccc(F)cc1 (stereo not given)	0.586	1.96	-5.69*	0.443	nt
C=CCOc1ccc(C2C(C(=O)c3cccs3)=C(O)C(=O)N2c2nnc(C)s2)cc1 (stereo not given)	nt	nt	nt	nt	30.1
CC1(C)Cc2ccccc2-c2nnc(SCC(=O)N3CCN(c4ccccc4)CC3)n21	3.28*	-0.28	-0.912	-0.495	19.8
CCC(C)NCCOCCOc1ccccc1-c1ccccc1 (stereo not given)	nt	nt	nt	nt	29.2
O=c1c2c3c(sc2n2cnnc2n1-c1ccccc1)N(Cc1ccccc1)CCC3	-1.48	0.86	-5.07*	-0.824	nt
COc1ccc(S(=O)(=O)Nc2cc(C)cc(C)n2)c2ccccc12	0.0754	0.86	0.531	0.0707	86.5*
COC(=O)c1c(CSc2ccc(C)c(C)c2)noc1C(=O)NCc1ccc(OC)cc1	nt	nt	nt	nt	-43.4
